# Source: PubChem BioAssay (NCI)
# About 83,000 compounds went through this panel and 20% of them were active in at least one assay; those are over-represented in the sample as a whole.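 Single-concentration screen, 48 h exposure, 96-well plates. Endpoint: percent growth. Below 10 = active.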 Values without a mark were called inactive. The source made the active and inactive calls.
# Columns and labels:
# Experiment in all cases: NCI-60 one-dose screen, 48 h (100 = growth as untreated, 0 = no growth, -100 = all killed)
# [1] = system: SR leukemia; conditions: 10 µM unless noted
# [2] = system: RPMI-8226 leukemia; conditions: 10 µM unless noted
# [3] = system: OVCAR-8 ovarian; conditions: 10 µM unless noted
# [4] = system: OVCAR-5 ovarian; conditions: 10 µM unless noted
# [5] = system: OVCAR-4 ovarian; conditions: 10 µM unless noted
# [6] = system: SK-OV-3 ovarian; conditions: 10 µM unless noted
# [7] = system: IGROV1 ovarian; conditions: 10 µM unless noted
# [8] = system: OVCAR-3 ovarian; conditions: 10 µM unless noted
# [9] = system: HS 578T breast; conditions: 10 µM
# [10] = system: NCI/ADR-RES ovarian; conditions: 10 µM unless noted
Structure (SMILES),growth [1],growth [2],growth [3],growth [4],growth [5],growth [6],growth [7],growth [8],growth [9],growth [10]
COC(=O)[C@]12CC[C@@H](C)[C@H](C)[C@@H]1C1=CC[C@@H]3[C@@]4(C)C[C@@H](OC(=O)/C=C/c5ccccc5)[C@H](O)[C@@](C)(CO)[C@@H]4[C@H](O)C[C@@]3(C)[C@]1(C)CC2,-18.4% (active),9.79% (active),14.6%,-27.6% (active),23.3%,41.9%,31.2%,-37.1% (active),-0.549% (active),7.34% (active)
CCOc1cccc(/C=N/NC(=O)c2ccccc2Nc2ccnc(C(F)(F)F)c2)c1O,-20.1% (active),-19.7% (active),20.7%,13%,25%,8.43% (active),-13.8% (active),31.5%,39.2%,-0.31% (active)
C=C1[C@@H](O)C[C@H]2C(C)(C)C[C@H](Cl)C[C@]2(C)[C@H]1C[C@H](O)[C@H]1CC(=O)NC1=O,7.18% (active),-0.0704% (active),-18% (active),-10.8% (active),-36.3% (active),-29.7% (active),-15.4% (active),-27.4% (active),-15.7% (active),-2.98% (active)
COc1ccc2c(CCc3ccc(Cl)cc3)c3[n+](cc2c1OC)CCc1cc2c(cc1-3)OCO2,33.8%,20.7%,51%,86.2%,24.4%,75.2%,40.8%,44.2%,79.6%,101%
COC[C@@H](C)n1c(C2CCOCC2)nc2c1C1C=C(OC)C(c3c(C)noc3C)=CC1N=C2 (stereo not given in full),31.1%,10.4%,57.1%,70.3%,42.8%,39.6%,39.4%,28.9%,35%,43.4%
COc1ccc(C(=O)c2cc(OC)c(OC)c(OC)c2)cc1/C=C/C(=O)c1ccc(F)cc1,3.26% (active),23.3%,53.3%,1.82% (active),77.8%,93.5%,91.7%,61.4%,98%,31.1%
CC[n+]1c(/C=C/C=C2\N(C)c3ccccc3C2(C)C)sc2ccccc21,-5.33% (active),-31% (active),12.8%,27.4%,19.9%,-12.3% (active),32%,8.88% (active),39.8%,30.4%
COc1cc2c(c(OC)c1)C1c3ccccc3NC(=O)N1CC2 (stereo not given),13.2%,16.4%,44.3%,48.6%,50.4%,52.8%,60.2%,-6.26% (active),16.4%,1.85% (active)
Cc1cccc(NC(=O)[C@@H]2c3ccccc3C(=O)N(c3ccc(Cl)cc3)[C@H]2c2ccc(Cl)cc2)n1,34.5%,24.5%,51.2%,78.7%,45.1%,55.1%,73.5%,61.8%,72.4%,47.8%
Cc1cc2c(-c3nc4ccccn4c3NC3CCCCC3)c(O)c(O)cc2c(O)c1-c1c(C)cc2c(-c3nc4ccccn4c3NC3CCCCC3)c(O)c(O)cc2c1O,25.8%,31.6%,34.4%,33.7%,27.4%,41.5%,36.2%,32.4%,21.9%,71.9%
CCOC(=O)C1=C(C)N=C2Sc3cc(OC(F)(F)F)ccc3N2[C@H]1c1ccccn1,26.2%,33.6%,38%,65%,28.3%,39.9%,39.8%,51.5%,63.5%,38.2%
COc1ccc2c(CCCc3ccc(Cl)cc3Cl)c3[n+](cc2c1OC)CCc1cc2c(cc1-3)OCO2,-38.6% (active),-24.5% (active),0.597% (active),28.9%,20.5%,-8.36% (active),-8.37% (active),-48.4% (active),32.9%,76.4%
